Results taken from PubChem BioAssay (EPA / NIEHS).
The source made the active and inactive calls. Rule for the calls: active = hit-call score of the fitted dose curve at least 0.9, where 1 is the maximum; inactive = score below 0.9.

Read-out: TIMP metallopeptidase inhibitor 1 (TIMP1), TIMP1 (gene 7076)
Assay: BSK_hDFCGF_TIMP1: BioMAP Diversity Plus: hDFCGF Assay for TIMP metallopeptidase inhibitor 1 (TIMP1) Biomarker Activity (AID 2283062)
Conditions: primary human foreskin fibroblasts; actives raise or lower the signal
Method: BSK_hDFCGF is a cell-based, multiplexed-readout assay that uses foreskin fibroblast, a human skin primary cell, with measurements taken at 24 hours after chemical dosing in a 96-well plate.BSK_hDFCGF_TIMP1 is an assay component measured in the BSK_hDFCGF assay. It measures TIMP-1 antibody related to regulation of gene expression using ELISA technology.Data from the assay component BSK_hDFCGF_TIMP1 was analyzed into 1 assay endpoint. This assay endpoint, BSK_hDFCGF_TIMP1, was analyzed with bidirectional fitting relative to DMSO as the negative control and baseline of activity. Using a type of binding reporter, gain or loss-of-signal activity can be used to understand changes in the signaling as they relate to the gene TIMP1. Furthermore, this assay endpoint can be referred to as a primary readout, because this assay has produced multiple assay endpoints where this one serves a signaling function. To generalize the intended target to other relatable targets, this assay endpoint is annotated to the protease inhibitor intended target family, where the subfamily is metalloproteinase inhibitor.
The levels of cell surface (or secreted, indicated by the prefix "s") biomarker endpoints were measured by ELISA. Overt cytotoxicity to cells in confluent adherent cultures (all systems other than the BT system) was assessed by measuring total protein levels using sulforhodamine B (SRB) staining in parallel cultures at the time of biomarker measurements, indicated as SRB endpoints. For proliferation assays for adherent cell types, individual cell types are cultured at sub-confluence and relative cell numbers quantified by SRB staining at time points optimized for each system (48 h: 3C and CASM3C systems; 72 h: BT and HDF3CGF systems; 96 h: SAg system). SRB was performed by staining cells with 0.1% SRB after fixation with 10% TCA and reading wells at 560 nm.Viability and proliferation of PBMC (T cells) was quantified by Alamar Blue reduction for the SAg and BT systems. For PBMC viability (referred to as PBMC Cytotoxicity within the assay endpoint names), cells were plated (75,000/well in a 96-well plate) and then chemical samples added for 1 h before addition of activators, SEB and TSST-1 (20 ng/mL final concentration each). Cells were incubated for 90 h. Then, Alamar Blue (20 uL/well) (Invitrogen, Cat DAL1100) was added for 6 h, and the plates were read with a fluorescence microplate reader at 546/580 nm (excitation/emission). For PBMC proliferation, cells were plated and activated as above but incubated for only 16 h prior to addition of Alamar Blue. Plates were read after 6 h.

Q: With `CCCCOC(=O)CCCCCCCCC(=O)OCCCC` as the compound, how does the outcome read?
A: inactive

Q: With `CCOc1ccc2c(c1)C(C)=CC(C)(C)N2` as the compound, how does the outcome read?
A: inactive

Q: With `Nc1nc(N)c2nc(CNc3ccc(C(=O)N[C@@H](CCC(=O)O)C(=O)O)cc3)cnc2n1` as the compound, how does the outcome read?
A: inactive

Q: For `COc1ccc2c(c1)c(CC(=O)O)c(C)n2C(=O)c1ccc(Cl)cc1`, which outcome is on record?
A: inactive

Q: `O=c1c(O)c(-c2ccc(O)c(O)c2)oc2cc(O)cc(O)c12` was tested. Which outcome did it give?
A: inactive

Q: For `NCCO`, which outcome is on record?
A: inactive

Q: For `CNCc1cc(F)ccc1Oc1ccc(Cl)c(Cl)c1`, which outcome is on record?
A: inactive

Q: `CCCCCCCCCCCC(=O)OC` was tested. Which outcome did it give?
A: inactive

Q: `O=c1[nH]cc(F)c(=O)[nH]1` was tested. Which outcome did it give?
A: inactive

Q: How did the outcome turn out when `CCOC(=O)CCC(=O)OCC` was run?
A: inactive

Q: For `CCOC(=O)C(C)(C)Oc1ccc(Cl)cc1`, which outcome is on record?
A: inactive

Q: With `O=[N+]([O-])C(CO)(CO)CO` as the compound, how does the outcome read?
A: inactive

Q: `Cc1ccc(C(C)C)c(O)c1` was tested. Which outcome did it give?
A: inactive

Q: How did the outcome turn out when `OC[C@@H](O)[C@@H](O)[C@H](O)[C@H](O)CO` was run?
A: inactive

Q: With `Oc1ccc2ccccc2c1N=Nc1ccccc1` as the compound, how does the outcome read?
A: inactive

Q: `CC(=O)OC/C=C(\C)CCC=C(C)C` was tested. Which outcome did it give?
A: inactive

Q: How did the AC50 turn out when `COc1cc(-c2nc(NC(=O)c3cc4cc(C)cc(C)c4n3CC(=O)O)sc2CCC2CCCCC2)c(OC)cc1Cl` was run?
A: 480 nM (active)

Q: With `Cc1ccccc1Cl` as the compound, how does the outcome read?
A: inactive

Q: With `CCCCCCCCCCO` as the compound, how does the outcome read?
A: inactive

Q: For `CN1CCN(Cc2cc(-c3ccc4[nH]c(=O)oc4c3)co2)[C@@H](c2ccc(F)cc2)C1`, which outcome is on record?
A: inactive

Q: Which outcome does the source give for `CC1(C)CC(N=C=O)CC(C)(CN=C=O)C1` (stereo not given) here?
A: inactive

Q: How did the outcome turn out when `Cc1cccc([N+](=O)[O-])c1C` was run?
A: inactive

Q: For `CCCCCCOCCO`, which outcome is on record?
A: inactive

Q: How did the outcome turn out when `COc1ccc(S(=O)(=O)N2C(=O)[C@@](c3ccccc3OC)(N3C[C@H](O)C[C@H]3C(=O)N(C)C)c3cc(Cl)ccc32)c(OC)c1` was run?
A: inactive

Q: With `Cc1ccc2ncccc2c1` as the compound, how does the outcome read?
A: inactive

Q: Which outcome does the source give for `CCCc1cc(=O)[nH]c(=S)[nH]1` here?
A: inactive

Q: How did the outcome turn out when `COc1cc(C=O)ccc1O` was run?
A: inactive

Q: With `Cc1cccc(Nc2cc(Cl)nc(SCC(=O)O)n2)c1C` as the compound, how does the outcome read?
A: inactive

Q: With `COCCOC[C@H](CC1(C(=O)NC2CCC(C(=O)O)CC2)CCCC1)C(=O)Oc1ccc2c(c1)CCC2` (stereo not given in full) as the compound, how does the outcome read?
A: inactive

Q: With `CC(=O)C(C)=CC1C(C)=CCCC1(C)C` (stereo not given) as the compound, how does the outcome read?
A: inactive

Q: For `CC(C)(C)c1cc(O)c(C(C)(C)C)cc1O`, which outcome is on record?
A: inactive

Q: For `COC(=O)c1ccc(O)cc1`, which outcome is on record?
A: inactive

Q: For `CC1(C)NC(=O)NC1=O`, which outcome is on record?
A: inactive

Q: With `COc1ccc(C)cc1N` as the compound, how does the outcome read?
A: inactive

Q: With `C1CCC(SSC2CCCCC2)CC1` as the compound, how does the outcome read?
A: inactive

Q: With `CCCCCC(=O)O` as the compound, how does the outcome read?
A: inactive

Q: For `CNC(=O)[C@H]1O[C@@H](n2cnc3c(NCc4cc(Cl)ccc4OCc4cc(C)no4)ncnc32)[C@H](O)[C@@H]1N`, which outcome is on record?
A: inactive

Q: For `CC(CO)OC(C)CO` (stereo not given) (tested in a mixture with another compound), which outcome is on record?
A: inactive

Q: `NC(=O)Cn1c(=O)cc(CCN2CCN(c3nccc4sccc34)CC2)c2ccc(F)cc21` was tested. Which outcome did it give?
A: inactive

Q: How did the outcome turn out when `CC(=O)OCCOCCOCCOC(C)=O` was run?
A: inactive
